Screens as filed in PubChem BioAssay.
LmPK inh: qHTS Assay for Inhibitors of Leishmania Mexicana Pyruvate Kinase (LmPK). Q27686. purified LmPK, Kinase-Glo ATP luminescence, 1 h. Potency, µM (series often up to 57.5 µM), for the others: at the highest dose activity change, negative = inhibition, hits mostly inhibitors. actives 0.37% (n = 290,000). AID 1721, 2009; also: potency is read from the fitted curve at half-maximal effect; % is scaled to controls: 0 for no effect and ±100 for the full control effect
Target sequence (Q27686 whole entry, looked up): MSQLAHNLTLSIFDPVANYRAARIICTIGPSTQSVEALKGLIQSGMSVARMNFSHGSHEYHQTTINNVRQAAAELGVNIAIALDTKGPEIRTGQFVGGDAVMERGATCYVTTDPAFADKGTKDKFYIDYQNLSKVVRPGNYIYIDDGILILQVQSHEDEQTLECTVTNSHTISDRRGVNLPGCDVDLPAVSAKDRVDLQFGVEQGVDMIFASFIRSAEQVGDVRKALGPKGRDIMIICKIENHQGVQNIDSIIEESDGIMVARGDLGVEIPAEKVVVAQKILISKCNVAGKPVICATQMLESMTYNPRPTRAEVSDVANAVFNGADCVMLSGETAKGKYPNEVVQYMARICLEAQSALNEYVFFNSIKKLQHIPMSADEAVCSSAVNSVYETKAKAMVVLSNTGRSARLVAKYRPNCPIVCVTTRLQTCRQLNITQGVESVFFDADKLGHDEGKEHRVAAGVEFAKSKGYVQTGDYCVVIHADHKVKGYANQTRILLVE
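0.1 nM LmPK, 0.5 mM PEP, 0.1 mM ADP; 50 mM imidazole pH 7.2, 7 mM MgCl2, 50 mM KCl; 1 h RT. Kinase-Glo luminescence readout, normalized to no-enzyme (full inhibition) and uninhibited wells.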
FBPA Giardia inh: qHTS Assay for Inhibitors of Fructose-1,6-bisphosphate Aldolase from Giardia Lamblia | Potency, µM (doses to about 59.6 µM), for the others: at the highest dose activity, negative = inhibition, most hits filed as inhibitors | A8B2U2 | actives 0.71% (n = 290,000) | purified Giardia FBPA; also: potency is read from the fitted curve at half-maximal effect; % is scaled to controls: 0 for no effect and ±100 for the full control effect; nearly all actives have a fitted effect of over 55% in size
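40 nM FBPA preincubated 10 min at RT with compound (up to 57.5 uM final), then substrate plus GAPDH/TPI/NAD/arsenate coupling and diaphorase/resazurin added. Fluorescence read after 20 min at RT, 525/598 nm.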
Cycloheximide cs: Cycloheximide Counterscreen for Small Molecule Inhibitors of Shiga Toxin; cell reporter, cycloheximide protein synthesis inhibition counterscreen; max response, %; actives 12% (n = 300,000); in the data active = max response mostly above about 13%, no sharp cut-off; inactive = mostly below about 14%; also: read at 38.3 µM for the half of the compounds with a filed dose; 0% is about no effect
Tb PYK inh: qHTS of Trypanosoma Brucei Inhibitors | TbPYK enzyme, Kinase-Glo Plus ATP luminescence, 45 min | Potency, µM (titrated, usually from 76.8 µM), for the others: at the highest dose activity, negative = inhibition, most hits filed as inhibitors | actives 0.12% (n = 410,000); also: potency is read from the fitted curve at half-maximal effect; % is scaled to controls: 0 for no effect and ±100 for the full control effect; nearly all actives have a fitted effect of over 50% in size
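ADP (130 uM final) triggers the TbPYK reaction after compound addition; incubation is 45 min at room temperature. Kinase-Glo Plus is then added and luminescence imaged. Normalized data are fitted to concentration-effect curves.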
Shiga toxin inh: A qHTS for Small Molecule Inhibitors of Shiga Toxin; Vero cells, Shiga toxin protein synthesis inhibition reporter; inhibition, % at 38.7 µM; actives 9.2% (n = 290,000); AID 2315, 2010; in the data active = inhibition mostly above about 28%, no sharp cut-off; inactive = mostly below about 43%; also: 0% is about no effect
RE007 growth inh: qHTS Assay for Inhibitors of the HIV-1 protein Vpr; actives 0.21% (n = 360,000); S. pombe RE007 Vpr strain, BacTiter-Glo ATP luminescence, 24 h; Potency, µM (top dose mostly 92.2 µM), for the others: top-dose activity change, negative = less growth, actives largely listed as inhibitors; active = well fitted falling curve with a large enough effect; inconclusive = small, poorly fitted or top-dose-only effect; inactive = no such curve, though single readings can be large or run the other way; also: potency is read from the fitted curve at half-maximal effect; % is scaled to controls: 0 for no effect and ±100 for the full control effect; nearly all actives have a fitted effect of over 50% in size
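Fission yeast strain RE007, carrying one chromosomally integrated HIV-1 vpr copy, was seeded at OD 0.01 in PMG+AL medium with 23 nL pinned compound. After 24 h at 30 °C and 99% humidity, viability was read by BacTiter-Glo luminescence.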
The depositor's hits bear a star; ? = inconclusive; nt = no result shown; + = active, no number; ! = not confirmed by another sample; [ ] = another dose, or the depositor's remark. Only a selection was taken, and hits are over-represented in it overall. Unless noted, calls follow the shape of the dose curve; as a rule, active = well fitted curve in the direction sought with a large enough effect; inconclusive = small, poorly fitted or top-dose-only effect, or another doubt; inactive = no such curve, though single readings can be large; an effect the other way counts as inactive or inconclusive.

SMILES | LmPK inh | FBPA Giardia inh | Cycloheximide cs | Tb PYK inh | Shiga toxin inh | RE007 growth inh
Clc1cnc(N/N=C/c2ccncc2)c(Cl)c1 | 3% | -2% | 16* | -4% | 49* | -20%
CCNc1cc(S(=O)(=O)C(F)(F)F)ccc1N | 1% | -27% | 6 | 0% | 14 | nt
COc1cc(NC(=O)c2ccc(N)nc2)cc(C(=O)Nc2cccc(C(F)(F)F)c2)c1 | -3% | -3% | 13 | -4% | 55* | 12%
Cc1ccc2nc(-c3cccc(S(=O)(=O)N(C)C)c3)cn2c1 | 0% | ? | 54* | 3% | + | -12%
CCc1sc(C(=O)NCc2ccco2)cc1C | 2% | 12% | 13 | -12% | 64* | -7%
Cc1ccc(CNC(=O)/C(C#N)=C\c2ccc(N(C)C)cc2)cc1 | 8% | 5% | 12 | nt | -5 | nt
CCC(C)Oc1cc(-c2ccnc(Nc3cccc(Cl)c3)n2)ccn1 (stereo not drawn) | -3% | 3% | 4 | ? | 19 | -1%
c1ccc(-c2ccccn2)nc1 | 1% | ? | -3 | -1% | -14 | 18%[18.4 µM]
CCC(CC)C(=O)Nc1ccc(OCc2cc(=O)n3c4c(sc3n2)CCCC4)cc1 | nt | nt | nt | -9% | nt | nt
O=C(COC(=O)c1ccc2ccccc2c1O)NCC(F)(F)F | -3% | -4% | 22* | 2% | 69* | 26%
O=c1[nH]c2cc3c(cc2cc1C(c1nnnn1Cc1ccccc1)N1CCCc2ccccc21)OCO3 (stereo not drawn) | 1% | 0% | 16* | -8% | 44* | 3%
COC(=O)c1sc(NC(=S)NC(=O)c2ccc(F)cc2)nc1C | 2% | 0% | 18 | nt | 48 | nt
N[C@H](Cn1ccc(=O)n(Cc2ccccc2C(=O)O)c1=O)C(=O)O | nt | -23% | nt | nt | nt | nt
CCOc1ccccc1NC(=O)c1c(NC(=O)COc2ccccc2)sc2c1CCCCC2 | nt | nt | nt | 0% | nt | nt
O=C(Nc1nc2ccccc2s1)c1cc2c(s1)-c1ccccc1OC2 | -2% | -1% | -1 | -8% | 30 | -10%
CCOc1ccc(OCC)c(NS(=O)(=O)c2c(C)[nH]c(=O)[nH]c2=O)c1 | nt | nt | nt | 4%[15.4 µM] | nt | nt
Cc1scc(-c2n[nH]c(=S)n2C(C)c2ccccc2)c1C (stereo not drawn) | 13µM* | 0% | -3 | 2.2µM* | -16 | nt
O=C(O)c1ccc(-c2nnc(-c3ccccc3)o2)cc1 | 13µM* | -1% | 27* | -26% | 42* | -18%
CC(=O)c1ccc(OCc2cc(C(=O)NC(C)CCn3cccn3)no2)cc1 (stereo not drawn) | -7% | 8% | 66* | -4% | 111* | -8%
COC(=O)/C(=C\Nc1ccc(Cl)cc1Cl)NC(=O)c1ccc(Cl)cc1Cl | 4% | -2% | 19* | -1% | 80* | -5%
COc1ccccc1N1CCN(c2ncnc3c2c(-c2ccccc2)cn3-c2cccc(C)c2)CC1 | nt | nt | nt | 0% | nt | nt
COC(=O)CC1C(C)(C)C(OC(C)=O)C2CC3C4CC(=O)OC(c5ccoc5)[C@]4(C)CCC3[C@@]1(C)C2=O (stereo partly drawn) | nt | -1% | nt | nt | nt | nt
C[C@@H]1OC(Nc2ccc(N=Nc3ccccc3)cc2)[C@H](O)[C@H](O)[C@H]1O (stereo partly drawn) | -1% | 5% | 35* | 1% | 52* | -28%
Cc1cccc(C)c1OCc1cc(C(=O)N(C)Cc2cc(C3CC3)n[nH]2)no1 | 6% | 10% | 32* | 2% | 50* | 13%
Cn1c(C(=O)Nc2ccc3c(c2)OCCO3)cc2sccc21 | -25% | ? | 36* | 2% | 47* | -6%
SMILES | LmPK inh | FBPA Giardia inh | Cycloheximide cs | Tb PYK inh | Shiga toxin inh | RE007 growth inh
COc1cc(F)c(S(=O)(=O)N2CCN(S(=O)(=O)c3ccc4c(c3)OCCO4)CC2)c(F)c1 | nt | nt | -7 | nt | -5 | nt
COc1ccc2oc(C(=O)OCC(=O)NC3CCCC3)c(C)c2c1 | 3% | 2% | 38* | -1% | 71* | -12%
O=C(CSc1nnc(Cc2ccccc2)o1)Nc1ccc2c(c1)OCO2 | 6% | -10% | 38* | -12% | 28 | 12%
OCCNCc1cccc(OCc2ccc(Cl)cc2)c1 | 1% | -4% | 7 | 6% | 25 | 5%
CCc1ccccc1NC(=O)c1cc(-c2ccc(F)cc2)on1 | -13% | 5% | 21 | 0% | 33 | 26%
O=C(/C=C/c1ccc2c(c1)OCO2)Nc1nc(-c2ccc(F)cc2)cs1 | 1% | -4% | 2 | nt | -2 | nt
CC1CC1C(=O)Nc1ccc(-c2ccccc2)cc1 (stereo not drawn) | 0% | 0% | 45* | 0% | 83* | 14%
CN1N=C2c3ccccc3CCC2C1c1ccc(Cl)cc1 (stereo not drawn) | 1% | 4% | 35* | 0% | 72* | 11%
O=C(O)c1ccccc1SC1CC(=O)N(c2ccc3c(c2)OCO3)C1=O (stereo not drawn) | 8% | 2% | -2 | 11% | 5 | 22µM*
C=CCCC(=O)N1CCCC(Cc2cccc(Cl)c2)(C(=O)OCC)C1 (stereo not drawn) | 4% | 8% | 9 | -2% | -35 | 16%
O=C(CCCN1C(=O)S/C(=C\C=C\c2ccccc2)C1=O)Nc1ccc(C(=O)O)cc1 | -3% | -2% | 1 | -6% | 14 | -3%
CCOC(=O)N1CCN([N+]([O-])=NOc2cc(O/N=[N+](\[O-])N(CC)CC)c([N+](=O)[O-])cc2[N+](=O)[O-])CC1 | nt | ? | -3 | nt | -9 | nt
CCOc1ccccc1NC(=O)N1CCN(Cc2cc(=O)n3nc(-c4ccc(C)cc4)sc3n2)CC1 | nt | nt | nt | 1% | nt | nt
C[C@@H](Oc1ccc(Oc2cnc3ccc(Cl)cc3n2)cc1)C(=O)O | nt | 26% | nt | nt | nt | nt
CC(=O)N1CCN(c2nc3ccc(Br)cc3s2)CC1 | 11% | 8% | 27* | 0% | 53* | -26%
COc1ccc(-n2c(=O)c3c4c(sc3n(C)c2=O)CN(C(C)=O)CC4)cc1 | nt | nt | nt | 0% | nt | nt
O=C1CSC(c2cccc(F)c2)N1c1c(F)cccc1F (stereo not drawn) | -5% | 6% | 2 | -3% | -6 | 14%
O=C(Cn1ncc(Cl)c(Cl)c1=O)N1CCN(Cc2ccccc2)CC1 | 10% | 1% | -4 | 1% | -20 | -11%
CCOc1ccc(N2CC(c3nc4ccccc4n3CCCOc3ccc(OC)cc3)CC2=O)cc1 (stereo not drawn) | nt | nt | nt | 13% | nt | nt
COc1cc(Cl)ccc1OCc1cc(C(=O)N2C[C@@H]3CCC[C@H]2C3)no1 | -12% | nt | 60* | 2% | 145* | -23%
